Over roughly 33,000 sequences, “E-score (-0.5 to 0.5)” has its median near -0.012; the highest 2% begin near 0.29. This excerpt belongs to a sample that is enriched for the highest values.
Molecular target: T1, Ybr033w (UniProt P38073)
T1 sequence: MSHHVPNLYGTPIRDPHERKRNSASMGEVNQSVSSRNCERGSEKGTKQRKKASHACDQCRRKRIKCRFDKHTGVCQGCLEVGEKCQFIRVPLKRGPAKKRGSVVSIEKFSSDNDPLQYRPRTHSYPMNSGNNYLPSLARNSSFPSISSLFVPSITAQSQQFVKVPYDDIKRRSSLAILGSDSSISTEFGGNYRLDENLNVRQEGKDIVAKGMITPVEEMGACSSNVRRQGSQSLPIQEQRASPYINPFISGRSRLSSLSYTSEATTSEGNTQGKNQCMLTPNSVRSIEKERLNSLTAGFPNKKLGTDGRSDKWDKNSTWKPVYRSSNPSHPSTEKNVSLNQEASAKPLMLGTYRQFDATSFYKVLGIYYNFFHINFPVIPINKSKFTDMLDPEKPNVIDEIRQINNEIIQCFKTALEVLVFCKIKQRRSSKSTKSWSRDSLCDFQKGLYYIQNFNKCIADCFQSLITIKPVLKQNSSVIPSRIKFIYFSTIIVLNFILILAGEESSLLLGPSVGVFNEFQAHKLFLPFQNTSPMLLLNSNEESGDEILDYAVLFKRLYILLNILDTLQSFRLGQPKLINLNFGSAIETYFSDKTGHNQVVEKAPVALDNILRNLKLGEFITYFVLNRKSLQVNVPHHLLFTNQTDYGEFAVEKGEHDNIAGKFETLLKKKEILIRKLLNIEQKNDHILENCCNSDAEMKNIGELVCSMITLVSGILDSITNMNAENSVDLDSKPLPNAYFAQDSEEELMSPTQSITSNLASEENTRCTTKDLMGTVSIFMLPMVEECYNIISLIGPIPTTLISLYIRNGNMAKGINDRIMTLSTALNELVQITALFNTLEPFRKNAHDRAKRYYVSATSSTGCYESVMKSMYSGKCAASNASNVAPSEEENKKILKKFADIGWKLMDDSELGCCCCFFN
Assay: PBM E-score (8-mer binding enrichment) (E-score (-0.5 to 0.5)); higher = stronger / more preferred TF binding
Conditions: protein concentration: 200 nM; construct: GST-full length
Procedure: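 Universal 'all 10-mer' protein binding microarrays (Agilent AMADID 015681) probed with GST-tagged S. cerevisiae TFs (full-length or DBD) made by in vitro transcription/translation (PURExpress), about 100-200 nM. Bound TF was detected with fluorescent anti-GST. Each ungapped 8-mer (which stands for itself and its reverse complement) is scored by the PBM enrichment score (E-score), a modified Wilcoxon-Mann-Whitney statistic from -0.5 to +0.5, computed with the Universal PBM Analysis Suite. Scale: above 0.35 generally sequence-specific binding.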

Sequence | PBM E-score
GAAATATA | 0.327
GATTTCAA | 0.174
AGTATTGC | 0.169
CCAGAAAG | 0.171
AAACTTAA | 0.259
ACCCAGGG | -0.287
CTTTAAAA | 0.2
GTTCCGAA | 0.29
CTGAACTA | 0.037
AGGATTAG | 0.161
CACTAGTA | 0.0533
TCTGGGAA | -0.0142
AGGTCAGG | -0.233
CTGGATAA | 0.316
ATTTAGTC | 0.0709
CTCAGAGC | -0.191
AAATAAAT | 0.298
GGAAGAAA | 0.34
ATTAATGA | 0.354
CGTTATTC | 0.175
AGCTCACG | -0.088
ATTAACGG | 0.159

Sequence | PBM E-score
GAAGGCTA | 0.0975
ATTCAGTA | 0.13
GCTATTCC | -0.0267
GACTGCAC | -0.221
GCCAGTAC | -0.0841
CAGTTAAA | 0.192
ACATTATC | 0.219
AACATTTA | 0.296
GATAAATC | 0.304
CCTAAATC | 0.0625
AGACTGCA | -0.156
AGGATGCC | -0.102
TATTTGAA | 0.255
TCCACACA | 0.111
CAAATTTA | 0.237
TTAAGGAA | 0.218
ACAAAGTC | 0.0213
ACAGAGTC | -0.176
ATCTCATG | 0.0775
GTTATTTA | 0.258
CTGGATTC | 0.00016
TACGCCCA | 0.0751

Sequence | PBM E-score
ATTCGTGG | 0.0347
ATTTCTCC | 0.404
AGTAGTAT | 0.185
AATTATCA | 0.324
ACGGTGGC | -0.095
GAAGAGCC | -0.13
ACTGGAAC | 0.072
CACTTTTA | 0.0413
AATTAAGT | 0.305
AATAGTGG | 0.0387
GAGAGGTA | -0.223
AAAAGACC | -0.141
AATGTGAT | 0.15
CCAAAAAC | 0.132
ATGGGAAA | 0.0136
CAATGAAC | 0.00305
ATTGAATC | 0.0535
ATTCCGAG | 0.242
TCATTAAA | 0.319
TGGGAACA | 0.111
ATAATTAG | 0.272
CCGATTTA | 0.183

Sequence | PBM E-score
AAAAGTTC | 0.373
TGGATACA | 0.0503
ATTGTTTA | 0.296
ACTTGGAC | 0.127
ATTCCGAC | 0.157
AAAAAAGT | 0.353
CGTTCTGC | 0.0161
ATTTTACA | 0.0461
AGCCCACG | -0.202
GATTATAA | 0.172
AATACTCT | 0.298
AAAATAGA | 0.332
TAGTTGAA | 0.307
ACGCGACT | -0.174
AGCTGCCA | -0.135
CCATCTGA | 0.0862
GACAGCAC | -0.00022
GCATTATA | 0.0824
ATCCGCTC | -0.102
CCGCTTGA | -0.162
ATTCCGGA | 0.387

Source: the supplement of paper PMC3334620
